Experiments:
Conditions in all cases: Compound Concentration (nM):1000
EIF2AK1 = tested on: EIF2AK1
EPHA1 = tested on: EPHA1
EPHA2 = tested on: EPHA2
EPHA3 = tested on: EPHA3
EPHA4 = tested on: EPHA4
EPHA5 = tested on: EPHA5
EPHA6 = tested on: EPHA6
EPHA7 = tested on: EPHA7
EPHA8 = tested on: EPHA8
EPHB1 = tested on: EPHB1
EPHB2 = tested on: EPHB2
EPHB3 = tested on: EPHB3
EPHB4 = tested on: EPHB4
EPHB6 = tested on: EPHB6
ERBB2 = tested on: ERBB2
ERBB3 = tested on: ERBB3
ERBB4 = tested on: ERBB4
ERK1 = tested on: T1, ERK1
T1 construct: gene MAPK3

ERK2 = tested on: T2, ERK2
T2 construct: gene MAPK1

ERK3 = tested on: T3, ERK3
T3 construct: gene MAPK6
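Also: KINOMEscan scanMAX binding as percent activity remaining versus control; lower means stronger binding.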

Structure (SMILES) | Percent Control (EIF2AK1) [%] | Percent Control (EPHA1) [%] | Percent Control (EPHA2) [%] | Percent Control (EPHA3) [%] | Percent Control (EPHA4) [%] | Percent Control (EPHA5) [%] | Percent Control (EPHA6) [%] | Percent Control (EPHA7) [%] | Percent Control (EPHA8) [%] | Percent Control (EPHB1) [%] | Percent Control (EPHB2) [%] | Percent Control (EPHB3) [%] | Percent Control (EPHB4) [%] | Percent Control (EPHB6) [%] | Percent Control (ERBB2) [%] | Percent Control (ERBB3) [%] | Percent Control (ERBB4) [%] | Percent Control (ERK1) [%] | Percent Control (ERK2) [%] | Percent Control (ERK3) [%]
CC(C)COC(=O)c1ccc2c(c1)/C(=C/Nc1ccc(S(N)(=O)=O)cc1)C(=O)N2 [GW416981X] | 100 | 100 | 100 | 100 | 94 | 100 | 100 | 100 | 100 | 100 | 100 | 100 | 100 | 100 | 26 | 81 | 50 | 100 | 100 | 100
NS(=O)(=O)c1ccc(N/N=C2\C(=O)Nc3ccc(C(=O)NCCc4c[nH]cn4)cc32)cc1 [GW300660X] | 100 | 100 | 100 | 100 | 89 | 100 | 100 | 100 | 100 | 100 | 100 | 100 | 100 | 37 | 57 | 86 | 100 | 100 | 100 | 100
NS(=O)(=O)c1ccc(N/N=C2\C(=O)Nc3ccc(Cl)cc32)cc1 [GW280670X] | 100 | 100 | 100 | 100 | 96 | 100 | 100 | 100 | 100 | 100 | 100 | 100 | 100 | 82 | 81 | 72 | 100 | 100 | 100 | 100
COc1ccc2c(-c3ccnc(Nc4cccc(OC(F)(F)F)c4)n3)cnn2n1 [GW810372X] | 100 | 64 | 91 | 100 | 86 | 100 | 100 | 100 | 100 | 100 | 100 | 100 | 100 | 83 | 100 | 65 | 100 | 100 | 100 | 100
CN(C)CCNC(=O)Nc1ccc(N(C)c2ccnc(Nc3ccc(CS(C)(=O)=O)cc3)n2)cc1.Cl [GW830900A] | 88 | 76 | 89 | 85 | 100 | 90 | 100 | 81 | 78 | 78 | 100 | 100 | 100 | 28 | 100 | 93 | 81 | 100 | 85 | 94
COC(=O)Nc1nc2ccc(Oc3ccc(NC(=O)Nc4cc(C(F)(F)F)ccc4F)cc3)cc2s1.Cl [GW693917A] | 100 | 19 | 14 | 9.9 | 12 | 52 | 11 | 16 | 0.5 | 31 | 34 | 81 | 59 | 9.4 | 100 | 45 | 100 | 100 | 100 | 66
CCc1ccc(Oc2nccc(-c3c(-c4ccc(F)cc4)ncn3C3CCNCC3)n2)cc1 [SB-242719] | 100 | 94 | 95 | 95 | 95 | 100 | 90 | 100 | 97 | 100 | 95 | 94 | 98 | 76 | 20 | 78 | 99 | 92 | 100 | 100
COc1cc(C)c(N(C)C(=O)CN(C)C)cc1Nc1nc(Nc2cccc(F)c2C(N)=O)c2cc[nH]c2n1 [GSK2219385] | 100 | 93 | 86 | 100 | 95 | 100 | 100 | 100 | 94 | 99 | 100 | 93 | 100 | 74 | 94 | 57 | 86 | 65 | 100 | 90
O=C(Nc1n[nH]c2nc(-c3ccc(O)cc3)c(Br)cc12)C1CC1 [SB-725317] | 14 | 82 | 100 | 85 | 86 | 100 | 100 | 100 | 100 | 100 | 100 | 100 | 100 | 57 | 80 | 32 | 100 | 100 | 100 | 100
Cl.c1ccc(Cc2nc3ccc(Nc4ncnc5ccccc45)cc3[nH]2)cc1 [GR269666A] | 100 | 100 | 100 | 100 | 100 | 100 | 100 | 100 | 100 | 100 | 100 | 100 | 100 | 81 | 0 | 20 | 1.8 | 100 | 100 | 100

From PMC7826789 (International Journal of Molecular Sciences, 2021)
